The text below walks through data of PubChem BioAssay AID1220 (Sanford-Burnham Center for Chemical Genomics, 2008).

About 1,300 (0.68%) of roughly 190,000 compounds were called active. The sample holds actives, similar compounds and a random draw of the others, so the mix is not that of the screen. Rule as the data show it: active = inhibition above about 50%; inactive = the rest.

The target in this experiment is Mannose-6-phosphate isomerase (Homo sapiens) (UniProt P34949). As to the kind of experiment: MPI inhibition at elevated mannose 6-phosphate – biochemical, fluorescence intensity, high mannose 6-phosphate, primary screen (AID 1220). Particulars: recombinant PMI enzyme, coupled fluorescence intensity; at 20 µM; hits give high values.
Chain of Mannose-6-phosphate isomerase (Homo sapiens) (P34949 whole entry, looked up): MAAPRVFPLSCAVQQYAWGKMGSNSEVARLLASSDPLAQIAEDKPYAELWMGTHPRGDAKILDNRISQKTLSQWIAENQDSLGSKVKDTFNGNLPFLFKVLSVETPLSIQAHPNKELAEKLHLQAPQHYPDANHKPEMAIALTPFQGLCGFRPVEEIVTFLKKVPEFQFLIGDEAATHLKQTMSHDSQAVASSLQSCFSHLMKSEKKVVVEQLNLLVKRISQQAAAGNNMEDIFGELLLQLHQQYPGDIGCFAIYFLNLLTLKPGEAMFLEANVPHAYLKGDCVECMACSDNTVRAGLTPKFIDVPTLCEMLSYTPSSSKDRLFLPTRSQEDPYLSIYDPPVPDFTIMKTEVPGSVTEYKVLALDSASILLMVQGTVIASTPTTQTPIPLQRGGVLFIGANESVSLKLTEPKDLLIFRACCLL
`CCOC(=O)c1ccc(NC(=O)CSc2nnc(CNc3ccc(OC)cc3)n2C)cc1`: the inhibition (as a rule, the change of the read-out against control, counted positive when it falls) is 53.5% (active).

For the compound `COc1ccc(Cl)cc1-n1c(C)ccc1C`, the inhibition is -6.6% (inactive).

For the compound `CCCN1C2CCCC1CC(NC(=O)c1ccccc1OCC)C2` (configuration not stated), the inhibition was 0% (inactive).

Take `Cc1ccccc1NC(=O)CC(O)(C(F)(F)F)C(F)(F)F`: the inhibition was -6% (inactive).

For the compound `CC(=O)Nc1cc(OC(C)=O)c2nonc2c1OC(C)=O`, the inhibition was 78.3% (active).

With `COc1ccc(-n2c(C(C)n3nc(C)c([N+](=O)[O-])c3C)n[nH]c2=S)cc1` (configuration not stated), the inhibition was -11.8% (inactive).

For `CC(=O)NCC(=O)OCC(=O)Nc1ccc(C(C)=O)cc1`, the inhibition was -8.8% (inactive).

Turning to `O=C(c1ccccc1)c1c2c(cc3sc4ccccc4[n+]13)-c1cccc3cccc-2c13`, the inhibition is 51.7% (active).

`CCc1ccc(Oc2cc(C)nc(N)n2)cc1`: the inhibition is -0.3% (inactive).

Consider `COc1ccc(N2CCN(C(c3cccs3)C(C)NS(=O)(=O)c3ccccc3)CC2)cc1` (configuration not stated), for which the inhibition is 20.1% (inactive).

Turning to `CCSc1nc(C(F)(F)F)cc(=O)n1-c1ccccc1`, the inhibition is -9.6% (inactive).

As for `COc1ccccc1-c1nc2ccccc2nc1-c1ccccc1OC`, the inhibition is 2.8% (inactive).

With `CC(C)(C)c1cc(N)n(-c2ccc(C(=O)O)cc2)n1`, the inhibition was 52.8% (active).

In the case of `CCOC(=O)c1c(NC(=O)c2cccs2)sc2c1CC(C)(C)OC2`, the inhibition was 21.6% (inactive).

For the compound `O=C(Nc1ccccc1Br)c1c(F)cccc1Cl`, the inhibition is -8.7% (inactive).

For `C=CCc1ccccc1OCCNCc1ccccc1`, the inhibition is 1% (inactive).

With `CCOC(=O)N1CCC(N2Cc3cccc(C(=O)Nc4ccc(F)cc4)c3C2=O)CC1`, the inhibition was -3.9% (inactive).

For `Cc1ccc(S(=O)(=O)N(C(=O)c2ccncc2)c2ccc3oc4c(c3c2)CCCC4)cc1[N+](=O)[O-]`, the inhibition was 1.1% (inactive).

As to `CCn1c(SCC(=O)N/N=C/c2cc(OC)c(O)c(OC)c2)nc2ccccc21`, the inhibition was -11% (inactive).

As for `CC(C)(C)NC(=O)NC(=O)COC(=O)c1cccc(F)c1`, the inhibition is 10.3% (inactive).

For `Cc1c(N=c2scc(-c3ccccc3)n2C)c(=O)n(-c2ccccc2)n1C`, the inhibition is -10.5% (inactive).

In the case of `O=C(NCc1ccco1)C1CCN(c2nc3ccccc3n2Cc2ccccc2F)CC1`, the inhibition is 25.8% (inactive).

As to `CCN(CC)S(=O)(=O)c1cccc(C(=O)N/N=C/c2ccccc2OCC(=O)O)c1`, the inhibition was 2.8% (inactive).

`Cc1cc(C)nc(N/N=C/c2ccc(N3CCOCC3)cc2)n1`: the inhibition was 4.7% (inactive).

Consider `COc1ccccc1NC1=C(NC(C)=O)C(=O)c2ccccc2C1=O`, for which the inhibition is 60.1% (active).

In the case of `COc1ccc(Cc2nc(-c3ccc(-n4cccc4)cc3)no2)cc1`, the inhibition is -0.1% (inactive).

In the case of `O=C(Nc1ccccc1)c1ccc(NCCN2CCOCC2)c(S(=O)(=O)N2CCOCC2)c1`, the inhibition is 1.4% (inactive).

With `O=[N+]([O-])c1ccc2oc(C3CCCCC3)nc2c1`, the inhibition was 2.8% (inactive).

Regarding `Cc1nn(CCc2nn[nH]n2)c2nc(-c3ccc(Br)cc3)cc(C(F)(F)F)c12`, the inhibition is 4.9% (inactive).

As for `COc1ccc(N)cc1-n1c(C)ccc1C`, the inhibition was 64.2% (active).

In the case of `CN(C)c1c([N+](=O)[O-])cc2[nH]c(=O)[nH]c2c1[N+](=O)[O-]`, the inhibition is 9.6% (inactive).

In the case of `Oc1c(Br)cc(Br)cc1C=Nc1ccc2c(c1)OCO2`, the inhibition was 48.6% (inactive).

For `S=C(Nc1ccc2nc(-c3ccccn3)c(-c3ccccn3)nc2c1)N1CCOCC1`, the inhibition was -7.8% (inactive).

In the case of `O=[N+]([O-])c1ccc(N=Cc2ccc(Br)c([N+](=O)[O-])c2)cc1`, the inhibition is 7.8% (inactive).

In the case of `COc1ccc(CNc2ccc(C)c(C)c2)cc1`, the inhibition is 9.2% (inactive).

For `CCn1c(C)c(C(C)=O)c(N2CCN(c3ccc(F)cc3)CC2)nc1=S`, the inhibition was -6.4% (inactive).

Take `CCc1ccc(C2C(C#N)=C(N)OC3=C2C(=O)CCC3)s1` (configuration not stated): the inhibition was 6.1% (inactive).

Turning to `N#CC1=C(N)C(C#N)(C#N)C(c2cccnc2)C2CCCC=C12` (configuration not stated), the inhibition is 50.3% (active).

With `CC(C)NC1=C(Cl)C(=O)c2ccccc2C1=O`, the inhibition was -32% (inactive).

Regarding `O=S(=O)(NC1CC2CCC1C2)c1ccc2c(c1)OCCO2` (configuration not stated), the inhibition is 3.1% (inactive).

As for `Cn1c2c(c(=O)n(C)c1=O)C1(C(=O)Nc3ccccc31)C(C#N)=C(N)O2` (configuration not stated), the inhibition is 47.4% (inactive).

For `CC(C)c1ccc(CN(C)CC(O)c2ccccc2)cc1` (configuration not stated), the inhibition was -2.2% (inactive).

For `CCc1cc(C(=O)N2CCCC(CCC(=O)NCc3cccc(OC)c3)C2)no1` (configuration not stated), the inhibition was -5.8% (inactive).

Regarding `CCCC(=O)NC(c1ccccc1OC)c1ccc2cccnc2c1O` (configuration not stated), the inhibition is 39.5% (inactive).

In the case of `Cc1cc(C)c(NC(=O)COC(=O)Cc2ccsc2)c(C)c1`, the inhibition was -8.2% (inactive).

On to `Cc1ccc(OS(=O)Nc2cccc3nccnc23)cc1` (configuration not stated), for which the inhibition was 5.5% (inactive).

With `Cc1cc(C)n(-c2ccc(C(=O)O)cc2)n1`, the inhibition was 30.6% (inactive).

Regarding `CC(Oc1ccccc1F)C(=O)NNC(=O)c1cc2ccccc2o1` (configuration not stated), the inhibition is 2.5% (inactive).

Turning to `CC(/C=N/NC(=O)CSc1nnc(SCc2ccccc2)s1)=C\c1ccco1`, the inhibition is 54.7% (active).

For `CN(C)c1ccc2c(=O)[nH][nH]c(=O)c2c1`, the inhibition is 24.5% (inactive).

Turning to `COc1ccccc1-c1nc2cc3ccccc3cc2nc1-c1ccccc1OC`, the inhibition is 50.1% (active).

As to `CCOc1cc(-c2noc(CCCC(N)=O)n2)cc(Br)c1OC`, the inhibition was 15.3% (inactive).

Take `COc1ccc(CN2CCN(c3ccccn3)CC2)c(OC)c1`: the inhibition was -6.3% (inactive).

Consider `O=CN1CCN(C(C(=O)NC2CCCC2)c2cc3c(cc2[N+](=O)[O-])OCO3)CC1` (configuration not stated), for which the inhibition is 31.4% (inactive).

For the compound `COc1ccc(C(CC(=O)c2ccccc2)CC(=O)c2ccccc2)cc1OC`, the inhibition was 4% (inactive).

Consider `COc1cccc(NC(=O)CNC(=O)c2ccc(C)cc2)c1`, for which the inhibition is 0.9% (inactive).

With `NC(=S)Nc1cccc2cc3ccccc3cc12`, the inhibition was -9% (inactive).

`COC(=O)c1ccccc1NC1=C/C(=N\S(=O)(=O)c2cccs2)c2ccccc2C1=O`: the inhibition was -25.4% (inactive).

As to `O=C(NCCCN1CCOCC1)C(Sc1ccccc1)c1ccccc1` (configuration not stated), the inhibition was 9.2% (inactive).

With `COc1ccccc1-c1cc2ccccc2[nH]1`, the inhibition is 4.7% (inactive).

Consider `O=C1CCCN1c1nccs1`, for which the inhibition was -6.6% (inactive).

Consider `Cc1cc([N+](=O)[O-])cc2c1NC(=O)C2(O)N1CCOCC1` (configuration not stated), for which the inhibition was 16.7% (inactive).

For the compound `O=C(/C=C/c1cccs1)NC1CCS(=O)(=O)C1` (configuration not stated), the inhibition is 54.7% (active).

In the case of `CCOC(=O)c1ccc2c(c1)N(CC(=O)N1CCCCC1)C(=O)C(C)(C)O2`, the inhibition is 5.7% (inactive).

Turning to `CCN(CC)C(=O)CSc1nc(O)c(Cc2ccccc2)c(=O)n1-c1ccccc1`, the inhibition was -5.3% (inactive).

Take `CCOc1ccc(OCC)c(S(=O)(=O)NNC(=O)c2c(C)nc3ccccn23)c1`: the inhibition is -3.5% (inactive).

As to `COc1ccc(OC)c(-c2nnc(NC(=O)C(C)Sc3nncn3C)s2)c1` (configuration not stated), the inhibition was 91.6% (active).

On to `CCN1C(=O)C(F)(CC)C(=O)c2ccccc21` (configuration not stated), for which the inhibition was 4.2% (inactive).

`N#Cc1c2ccc(O)cc2n2ccccc12`: the inhibition is 62.6% (active).

As for `CCOC(=O)c1nn(-c2ccc(C)cc2)cc1O`, the inhibition is 1.2% (inactive).

Consider `COc1cccc(-n2c(C)c3c(OC)cccc(=O)c3c2C)c1`, for which the inhibition was 61% (active).

As to `Cc1cc(F)ccc1NCc1ccccc1[N+](=O)[O-]`, the inhibition was 70% (active).

Take `CC(C)Cn1nc(NC(=O)C2CCCO2)c2cc3ccccc3nc21` (configuration not stated): the inhibition is 6.4% (inactive).

As for `CN1CCN(CC(O)(c2ccc(Cl)cc2)c2ccc(Cl)cc2)CC1`, the inhibition was 55.4% (active).

In the case of `COc1ccc(/C=C/C(=O)OCCCN(C)C)cc1`, the inhibition was -6.3% (inactive).

In the case of `O=C(Oc1ccc(Cl)c2cccnc12)N1CCOCC1`, the inhibition was 8.2% (inactive).

In the case of `CC(=O)Nc1ccc2ccccc2c1`, the inhibition was 6.5% (inactive).

Turning to `COc1cccc(C2CC(c3c(Cl)cccc3Cl)n3nc(N)nc3N2)c1` (configuration not stated), the inhibition was 11.8% (inactive).

Regarding `O=[N+]([O-])c1cccnc1N1CCCCC1`, the inhibition is 10.7% (inactive).

`CC1(C)Oc2ccc(C(=O)N3CCCC3)cc2N(CC(=O)NCc2ccccc2)C1=O`: the inhibition was -8.2% (inactive).

In the case of `Cc1nc2n(n1)C(O)c1cc([N+](=O)[O-])ccc1S2` (configuration not stated), the inhibition was 7.3% (inactive).

Take `CCc1nn(CC(=O)Nc2ccc(Br)c(C)c2)c(=N)s1`: the inhibition was -9.2% (inactive).

Turning to `S=C(Nc1ccccc1Cl)N1CCCC1`, the inhibition is 13.6% (inactive).

Take `CN(C)c1ccc(/C=C/C=N/Nc2nc(N3CCOCC3)nc(N3CCOCC3)n2)cc1`: the inhibition was 8.9% (inactive).

Turning to `Oc1cccc(C(Nc2nccs2)c2ccc3cccnc3c2O)c1` (configuration not stated), the inhibition was 57.6% (active).

For `O=C(NCC(=O)N1CCCC1)c1cccs1`, the inhibition is 2% (inactive).

Regarding `CCNC(=S)Nc1cc(OCC)c(NC(=O)c2ccco2)cc1OCC`, the inhibition is 52.8% (active).

On to `COc1ccc(-c2cn(-c3cccc(C)c3)c(=O)[nH]2)cc1OC`, for which the inhibition was -94.8% (inactive).

In the case of `CCOC(=O)c1nc(C)n(-c2cc(OC)c(Cl)cc2Cl)n1`, the inhibition was -10.2% (inactive).

`CCN(CC)c1ccc(/C=N/NC(=O)OC)c(O)c1`: the inhibition is 27.7% (inactive).

On to `COc1ccc(OC)c(S(=O)(=O)Nc2ccccc2C)c1`, for which the inhibition is 10.8% (inactive).

For the compound `O=C(Nc1ccc(F)cc1F)Nc1ccc(F)cc1F`, the inhibition is -3.6% (inactive).

Regarding `CN1C(=O)c2ccc(NC(=S)NC(=O)C(C)(C)C)cc2C1=O`, the inhibition was 8.4% (inactive).

As for `COc1ccc(NC(=S)Nc2cccc(C(C)=O)c2)cc1OC`, the inhibition is 50.5% (active).

`Cn1cnnc1SC/C(O)=C(\C#N)c1nc2ccccc2[nH]1`: the inhibition is 0.7% (inactive).

As for `Cc1ccc(N2C(N)=C(C#N)C(c3cccs3)C3=C2CC(C)(C)CC3=O)cc1` (configuration not stated), the inhibition was 8.2% (inactive).

`O=C(Cc1cccs1)Nc1ccc(S(=O)(=O)N2CCCC2)cc1`: the inhibition is 39.8% (inactive).
